# Source: PubChem (National Center for Advancing Translational Sciences (NCATS))
# Hits are enriched below; roughly 12% of the tested compounds scored in any of these assays.
# BAZ2B inh: BAZ2B (human) inhibition | Potency, µM (top dose mostly 114 µM), inactives show top-dose activity change, negative = inhibition, most hits filed as inhibitors | Q9UIF8 | AlphaScreen BAZ2B-H3K14Ac peptide displacement | 360,000 compounds, 4.4% hits; further: on the % scale 0 is the no-effect control and ±100 the full control effect; nearly all actives have a fitted effect of over 60% in size
#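 AlphaScreen displacement of biotin-H3(5-23)K14Ac peptide (50 nM final) from BAZ2B (50 nM final) in PBS pH 7.4, 0.01% Tween-20; complex preformed 30 min RT, then compounds (top 110 uM) 30 min RT, beads 20 min dark.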
# JMJD2A Tudor inh: blocks the human JMJD2A Tudor domain. AlphaScreen JMJD2A-Tudor / H3K4me3 peptide binding. Potency, µM (top dose mostly 114 µM), for inactives: top-dose activity change, negative = inhibition, most hits filed as inhibitors. 390,000 compounds, 4.4% hits. AID 504339; further: on the % scale 0 is the no-effect control and ±100 the full control effect; nearly all actives have a fitted effect of over 50% in size
# HP1b chromo inh: inhibitors of HP1-beta chromodomain binding to methylated histone tails. P83916. AlphaScreen HP1-beta / biotin-H3K9me3 peptide binding. Potency, µM (highest dose often 114 µM), without a hit: at the top dose activity change, negative = inhibition, most hits filed as inhibitors. 390,000 compounds, 0.56% hits; further: nearly all actives have a fitted effect of over 70% in size
# Target sequence (P83916 whole entry, looked up): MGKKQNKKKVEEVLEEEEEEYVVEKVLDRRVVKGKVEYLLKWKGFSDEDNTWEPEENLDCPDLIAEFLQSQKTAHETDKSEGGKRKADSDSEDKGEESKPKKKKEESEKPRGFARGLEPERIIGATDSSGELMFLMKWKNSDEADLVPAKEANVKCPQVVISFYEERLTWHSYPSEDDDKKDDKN
#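 HP1-beta protein (50 nM final) preincubated 30 min at room temperature with biotinylated H3(1-18)K9me3 peptide (50 nM) in PBS pH 7.4, 0.01% Tween-20, then compound added for 30 min. AlphaScreen streptavidin donor/nickel chelate acceptor beads (10 ug/mL final), 30 min dark, luminescence read.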
# PLK1 PBD inh: inhibitors of human PLK1 polo-box domain binding | P53350 | Potency, µM, inactives show max response, negative = inhibition, actives largely listed as inhibitors | AID 720504 | Plk1 PBD binding of FITC phosphopeptide, fluorescence polarization | 360,000 compounds, 2.8% hits; further: series mostly up to about 57 µM; on the % scale 0 is the no-effect control and ±100 the full control effect; nearly all actives have a fitted effect of over 65% in size
# Sfp inh: Sfp phosphopantetheinyl transferase inhibition; Q9F4F7; Biochemical Sfp PPTase activity, qHTS; Potency, µM, for the others: largest response in the series, negative = inhibition, hits mostly inhibitors; 310,000 compounds, 3.5% hits; AID 1490;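 further: the enzyme is Sfp with the accession as filed and its product quenches rhodamine fluorescence; 0% = enzyme reaction without inhibitor and -100% = no enzyme wells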
#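 Step 1, compound plus 15 nM Sfp-PPTase, 15 min, room temperature. Step 2, add rhodamine-CoA (5 uM) and BHQ-2-YbbR (12.5 uM). Step 3, read 525/598 nm fluorescence at 0 and 30 min.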
# G9a inh: G9a (human) methyltransferase inhibition; G9a H3K9 monomethylation, AlphaScreen, 2 h; Q96KQ7; 350,000 compounds, 8.8% hits; Potency, µM (series often up to 102 µM), inactives show at the highest dose activity, negative = inhibition, usual class: inhibitors; further: on the % scale 0 is the no-effect control and ±100 the full control effect; nearly all actives have a fitted effect of over 75% in size
# Target sequence (Q96KQ7 913-1193 limits assumed): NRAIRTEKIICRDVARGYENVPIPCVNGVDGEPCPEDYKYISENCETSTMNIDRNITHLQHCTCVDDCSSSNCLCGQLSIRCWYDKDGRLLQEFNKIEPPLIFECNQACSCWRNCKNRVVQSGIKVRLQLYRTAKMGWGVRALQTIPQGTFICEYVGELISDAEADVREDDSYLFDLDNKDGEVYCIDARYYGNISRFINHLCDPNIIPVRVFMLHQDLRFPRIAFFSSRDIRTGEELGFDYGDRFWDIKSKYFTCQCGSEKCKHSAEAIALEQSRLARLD
#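 Using a bead-based AlphaScreen, monomethylated H3K9 product from 2 h room-temperature reactions (G9a 20 nM, peptide 500 nM, SAM 20 uM) was detected with 0.5 ug/mL rabbit anti-H3K9me1 antibody.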
# * hit, by the source's call; ? = inconclusive; . = not tested or not shown; [ ] = another dose, or the depositor's remark. The call rests on the fitted dose curve; in most records, active means well fitted curve in the direction sought with a large enough effect; inconclusive means small, poorly fitted or top-dose-only effect, or another doubt; inactive means no such curve, though single readings can be large; an effect the other way counts as inactive or inconclusive. Potency means the concentration at half of the fitted maximal effect.
SMILES,BAZ2B inh,JMJD2A Tudor inh,HP1b chromo inh,PLK1 PBD inh,Sfp inh,G9a inh
Cc1ccccc1CNS(=O)(=O)c1c(C(=O)N2CCCC2)c(C)n(C)c1C,-29%[57.1 µM],-16%,2%,?,13%,-1%
Cc1ccc(N2CC(C(=O)Nc3nnc(SCc4ccccn4)s3)CC2=O)cc1 (stereo not given),-4%,-13%,30%,-6%,18%,45µM*
CCN(CC)c1ccc(N=Cc2c(C)[nH]c3ccccc23)cc1,13µM*,35µM*,32µM*,-8%,50µM*,14µM*
COc1ccccc1C1CC(c2cccs2)=Nc2ccccc2S1 (stereo not given),-35%,-34%,1%,-18%,50µM*,4%[12.7 µM]
C=CCn1c(N)c(C(=O)Nc2ccc(C)cc2)sc1=S,10%,-4%,25%,-13%,-2%,-4%
O=C(NCCN1CCOCC1)N1c2ccccc2Sc2ccccc21,10%,-18%,28%,-2%,18%,23%
COCCCNC(=O)C(C#N)c1nc2ccccc2nc1N1CCCC1 (stereo not given),?,-6%,34%,?,-24%,40µM*
CN1CCN(C(=O)c2ccc(C(C)(C)C)cc2)CC1,79µM*,-19%,51%,-4%,10%,16%[59 µM]
O=C(COC(=O)CSc1ccc([N+](=O)[O-])cc1)NCCC1=CCCCC1,-9%,-18%,8%,-23%,.,-12%[12.7 µM]
CCN(Cc1ccncc1)Cc1ccc(OC)c(OC)c1,?,25µM*,?,1%,?,.
CCCNc1ncnc2c1c(-c1ccccc1)cn2-c1ccccc1,2%,-28%,31%,.,.,0%[59 µM]
O=C(NN=C1CCCC1)c1cc(O)cc(O)c1,79µM*,?,?,-7%,-19%,.
COc1ccc(-c2noc(CN3CCC(Cc4ccccc4)CC3)n2)cc1,17%,2%,51%,-4%,-3%,17%
Cc1ccccc1Nc1cc(C)c2c(O)cccc2n1,?,?,15%,0%,-20%,?
COc1cc(C(=O)N=c2sccn2C)c([N+](=O)[O-])cc1OC,4%,-25%,14%,-5%,18%,46%
O=C(NC(=S)Nc1nc2ccccc2s1)c1ccco1,4%,-16%,5%,-10%,?,?
Cc1ccc(Cl)cc1-n1c(CCC(=O)O)ccc1-c1cccs1,?,?,0%,.,.,11µM*
C=C(C)[C@@H]1CCC2(C(=O)O)CC[C@]3(C)[C@H](CC[C@@H]4[C@@]5(C)CCC(=O)C(C)(C)[C@@H]5CC[C@]43C)[C@@H]12 (stereo not given in full),-1%,-7%,13%,13µM*,-1%,3%
O=C(O)c1cnn(-c2nc(-c3cccc(F)c3)cs2)c1C(F)(F)F,-38%,-17%[11.4 µM],25%,-23%,11%,50µM*
O=c1cc(N2CCCCC2)c(-c2ccccc2)nn1Cc1cccc(Cl)c1,-21%,2%,40%,-1%,35µM*,3%
Cc1ccc(NC(=O)CSc2nnc3ccc(-c4cccnc4)nn23)cc1,-6%,-11%,3%,0%,.,2%
c1ccc(-c2csc(Nc3cccnc3)n2)nc1,?,?,29%,-6%,?,?
CCOc1ccc(NC(=O)N2CCN(C(=O)c3ccco3)CC2)cc1,-16%,-15%,6%,-14%,12%,55%
Cc1cccc(N2CCN(C(=O)c3ccc4c(c3)c(C)c(C)n4C)CC2)c1C,0%,-2%,?,.,.,-4%[59 µM]
COc1ccc(/C=C/c2ccc(=O)n(Cc3ccccc3)n2)cc1,38%,?,50%,12µM*,-27%,16%
CCOC(=O)C1CCN(S(=O)(=O)c2c(Cl)ccc3nonc23)CC1,-17%,.,.,.,-17%,50µM*
C=CCN=C1NN=C(c2cc(C)n(CC=C)c2C)CS1,?,?,2%,-14%,-41%,?
